PubChem BioAssay AID1851 (National Center for Advancing Translational Sciences (NCATS), 2009)
Hit rate of the full screen: of about 16,000 compounds, about 4,000 (25%) were called active. About 26% were inconclusive and are not listed. The call rests on the fitted dose curve; in most records, active means well fitted curve in the direction sought with a large enough effect; inconclusive means small, poorly fitted or top-dose-only effect, or effect the other way; inactive means no such curve, though single readings can be large or run the other way. A selection follows.

Molecular target: Cytochrome P450 2C9 (Homo sapiens) (UniProt P11712)
Experiment: Cytochrome panel assay with activity outcomes
Conditions: recombinant CYP, pro-luciferin dealkylation, luminescence, p450-cyp2c9; series mostly up to 57.1 µM; activity, negative = inhibition: at the top concentration
On the % scale 0 is the no-effect control and ±100 the full control effect.

Chain of Cytochrome P450 2C9 (Homo sapiens) (P11712 whole entry, looked up): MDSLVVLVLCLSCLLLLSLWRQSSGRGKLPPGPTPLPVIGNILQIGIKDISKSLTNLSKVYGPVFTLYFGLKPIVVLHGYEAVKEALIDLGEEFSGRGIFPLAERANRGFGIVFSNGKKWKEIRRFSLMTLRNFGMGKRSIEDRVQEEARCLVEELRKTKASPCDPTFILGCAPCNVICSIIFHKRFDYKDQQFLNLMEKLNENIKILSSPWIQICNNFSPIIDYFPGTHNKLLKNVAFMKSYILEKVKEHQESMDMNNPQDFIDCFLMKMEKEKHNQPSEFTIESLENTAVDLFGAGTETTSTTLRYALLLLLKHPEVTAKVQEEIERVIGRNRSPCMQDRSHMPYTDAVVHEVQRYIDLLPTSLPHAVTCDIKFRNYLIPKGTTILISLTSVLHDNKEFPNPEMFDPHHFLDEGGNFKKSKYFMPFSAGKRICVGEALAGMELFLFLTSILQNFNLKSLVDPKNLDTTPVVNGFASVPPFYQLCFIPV

Row | Compound | activity, negative = inhibition | AC50
1 | N=C(N)C(N=Nc1ccccc1)C(=N)N (stereo unspecified) | 11.9% [at 11.4 µM] (inactive) | –
2 | CN(Cc1ccccc1)C(=O)CC(c1ccccc1)c1cc(Cl)ccc1O (stereo unspecified) | – | 4.47 µM (active)
3 | NC1(C(=O)O)CC(C(=O)O)C1 (stereo unspecified) | -10.1% (inactive) | –
4 | Cc1ccccc1-c1cc(Nc2ccccc2)ncn1 | 20.2% [at 2.29 µM] (inactive) | –
5 | O=C(O)/C=C\C(=O)Nc1ncn[nH]1 | -8.21% [at 11.4 µM] (inactive) | –
6 | O=C(N/N=C1/C[C@@H](O)[C@@H](O)[C@@H]2[C@@H]3C(=O)N(Cc4ccccc4)C(=O)[C@H]3CC[C@@H]12)OCc1ccccc1 | 9.14% [at 11.4 µM] (inactive) | –
7 | Cc1ccc(S(=O)(=O)N[C@H](C(=O)Oc2ccc3c(C(F)(F)F)cc(=O)oc3c2)c2ccccc2)cc1 | – | 10 µM (active)
8 | O=c1c2ccccc2ncn1CCCSc1ccccc1 | – | 14.1 µM (active)
9 | Cc1ccc(Oc2cc(N3CCOCC3)nc(-c3ccccc3)n2)cc1 | – | 17.8 µM (active)
10 | CC1=C(C(N)=O)C(c2cccs2)n2nc(-c3cccc(Cl)c3)nc2N1 (stereo unspecified) | – | 12.6 µM (active)
11 | O=c1oc2ccccc2cc1-c1csc(NN=C2CCCCC2)n1 | – | 3.55 µM (active)
12 | CCCc1nnc(SCC(=O)N2CCCCC2)n1CCCOC | -3.43% (inactive) | –
13 | O=C(/C=C/c1ccc(Br)cc1)NC1CCCCCC1 | 10.2% (inactive) | –
14 | CC(C)(CO[C@H]1C[C@H]2CC[C@@]1(C)C2(C)C)[N+](=O)[O-] | -3.36% [at 11.4 µM] (inactive) | –
15 | C/C(CCN1CCc2nc(-c3ccccc3)c(-c3ccccc3)cc2C1)=N\O[C@@H](C)CN1CCCc2nc(C)c(C)cc21 | -19.9% [at 11.4 µM] (inactive) | –
16 | C[C@H](Nc1ncnc2sc3c(c12)CCC3)C(=O)O | -3.13% (inactive) | –
17 | CCCCCC1=C2CNC(CC(C)C)(C(=O)OC)C=C2C(C)C1=O (stereo unspecified) | – | 3.16 µM (active)
18 | COc1cc(/C=C2/C(=N)N3C=CSC3=NC2=O)ccc1OCCCOc1ccccc1C | – | 0.708 µM (active)
19 | Cn1cccc1C(=O)N1CCC[C@@]2(CCN(c3ccccn3)C2)C1 | 3.61% (inactive) | –

Row | Compound | activity, negative = inhibition | AC50
20 | COc1ccc(-c2cc(C(F)(F)F)nc(NCc3cccnc3)n2)cc1 | – | 5.62 µM (active)
21 | CN1CCN(C2CC(=O)N(Cc3ccc(N4CCCC4=O)cc3)C2=O)CC1 (stereo unspecified) | -21.9% (inactive) | –
22 | O=C(O)C(Cl)(c1ccccc1)c1ccccc1 | -22.8% [at 11.4 µM] (inactive) | –
23 | NC(N)=N[C@@H]1C(O)[C@H](N=C(N)N)[C@@H](O)C(O)[C@H]1O (stereo partly specified) | 13.6% [at 11.4 µM] (inactive) | –
24 | CC(C)(C)CC(=O)NC(=S)N1CCCCCC1 | -2.88% (inactive) | –
25 | CO[C@@H]1COC(=O)CC=C[C@@H](C)[C@@H]2C=C[C@@H](O)[C@@H](COC(=O)C/C=C\[C@H]1C)O2 | -2.62% [at 11.4 µM] (inactive) | –
26 | CN1CCN(c2ncc3ncc(=O)n(C[C@H]4CCCO4)c3n2)CC1 | -1.28% (inactive) | –
27 | CCOC(=O)c1ccc(S(=O)(=O)Nc2ccc3cn[nH]c3c2)cc1 | – | 0.794 µM (active)
28 | CN(C)c1cc2c(Nc3ccc4c(cnn4Cc4ccccc4)c3)ncnc2cn1 | – | 12.6 µM (active)
29 | CCNc1ncc2nc(CCc3ccccc3)c(=O)n(Cc3cccc(OC)c3)c2n1 | -28.8% (inactive) | –
30 | CCOc1ccc(OCCOc2ncnc3ccccc23)cc1 | – | 17.8 µM (active)
31 | O=C(c1cccc(F)c1)N1CCC2(CC1)CCN(c1ccccc1)CC2 | -28.2% (inactive) | –
32 | O=c1c(-c2ccccc2)nc2cncnc2n1-c1ccccc1 | – | 15.8 µM (active)
33 | O=C(Nn1cc(C(=O)N2CCN(c3ccccc3F)CC2)c2ccccc2c1=O)c1cnccn1 | – | 4.47 µM (active)
34 | O=C1N=C(N2CCC(Cc3ccccc3)CC2)S/C1=C/c1cn[nH]c1-c1ccccc1 | – | 0.447 µM (active)
35 | O=C(c1ccco1)N1CCC2(CC1)CCN(c1ccc(-c3ccccc3)cc1)CC2 | -3.43% (inactive) | –
36 | CS(=O)(=O)c1ccc(/C=N\NC(N)=S)cc1 | -1.25% [at 11.4 µM] (inactive) | –
37 | COc1ncc2nc(-c3ccccc3)c(=O)n(C)c2n1 | -14.7% (inactive) | –
38 | CSc1cccc(NC(=O)OC2CCCCCCCCCCC2)c1 | -17.7% [at 11.4 µM] (inactive) | –

Row | Compound | activity, negative = inhibition | AC50
39 | N=C(N)S[C@H]1c2ccccc2-c2cc([N+](=O)[O-])ccc21 | -26% [at 11.4 µM] (inactive) | –
40 | COc1cc2cc3c(N)c(C(=O)Nc4sc(C)c(C)c4C#N)sc3nc2cc1OC | -13.7% (inactive) | –
41 | COc1ccccc1-c1cc(C(F)(F)F)nc(S(=O)(=O)CCCC(=O)NC(C)C)n1 | – | inactive
42 | CCOC(=O)c1ccc(Nc2nc(-c3cccnc3)nc3ccccc23)cc1 | – | 5.01 µM (active)
43 | COc1cccc([C@H](O)Cn2cc(-c3cccc(CON=C(C)C)c3)nn2)c1 | -2.7% [at 11.4 µM] (inactive) | –
44 | COC(=O)N1CCC2(CCCN(Cc3ccccc3OC)C2)CC1 | -1.79% (inactive) | –
45 | COc1ccc(C2/C(=C(/O)c3ccc(Cl)cc3)C(=O)C(=O)N2CCN2CCOCC2)c(OC)c1 (stereo unspecified) | -24.6% (inactive) | –
46 | O=C(CSCc1ccccc1Cl)NNC(=O)c1ccccc1 | -11.5% (inactive) | –
47 | CC[C@@H]1CC(=O)N(SC[C@H](N)C(=O)O)C1=O | 10.2% [at 11.4 µM] (inactive) | –
48 | Clc1ccc([C@H](Cn2ccnc2)OCc2csc3c(Cl)cccc23)c(Cl)c1 | – | 0.316 µM (active)
49 | C1CCc2nnnn2CC1 | -7.69% [at 25.6 µM] (inactive) | –
50 | CCOC(=O)N1CCC(NC(=O)C2CCN(S(=O)(=O)N3CCCC3)CC2)CC1 | – | inactive
51 | CN(C)C(=O)c1ccc(-c2ccc3ncnc(N4CCOCC4)c3c2)cc1 | 20.2% [at 2.29 µM] (inactive) | –
52 | O=C(CCCCC(=O)Nc1c(I)cc(I)c(C(=O)O)c1I)Nc1c(I)cc(I)c(C(=O)O)c1I | -4.35% [at 25.6 µM] (inactive) | –
53 | CCS(=O)(=O)c1ccc2oc(Nc3cc(C)cc(C)c3)nc2c1 | – | 8.91 µM (active)
54 | Cc1ccccc1OC/C(O)=C(\C#N)c1nc2ccccc2[nH]1 | -1.16% (inactive) | –
55 | Cc1cc2nc(CCN(C(=S)NCC(C)C)C3CCCC3)[nH]c2cc1C | – | 7.94 µM (active)
56 | COc1cc(OC)c(C2N(c3cc(C)on3)C(=O)C3CCCN32)cc1OC (stereo unspecified) | 12.9% (inactive) | –
